# Pol iota inh: qHTS for Inhibitors of Polymerase Iota | 1% of 390,000 active | Pol iota fluorescent replication assay, 10 min | DNA polymerase iota (Homo sapiens), Q9UNA4 | AID 588590, 2011 | Potency, µM (series often up to 115 µM), inactives show at the highest dose activity, negative = inhibition, most hits filed as inhibitors; note: potency is the fitted concentration of half-maximal effect
#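 Fluorescent replication assay read twice, at 0 min and 10 min after adding 50 nM (final) substrate. Enzyme (10 nM) and compounds were first incubated 15 min at room temperature; enzyme-free buffer wells were negative controls.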
# WRN inhibitor: qHTS for Inhibitors of WRN Helicase; Potency, µM (series often up to 114 µM), for the others: at the top dose activity change, negative = inhibition, most hits filed as inhibitors; 0.46% of 360,000 active; WRN helicase unwinding, fluorescent forked duplex, kinetic; Bifunctional 3'-5' exonuclease/ATP-dependent helicase WRN (Homo sapiens), Q14191; note: potency is the fitted concentration of half-maximal effect; % is set by controls: 0 for no effect and ±100 for the full control effect; nearly all actives have a fitted effect of over 55% in size
#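 Screening of the MLSMR collection measured strand separation of a quenched forked DNA duplex (100 nM) by 20 nM WRN with 2 mM ATP, all final. Compounds were preincubated with enzyme 15 min at room temperature.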
# POLB inh: qHTS Assay for Inhibitors of DNA Polymerase Beta; Potency, µM (top dose mostly 114 µM), for the others: at the top dose activity change, negative = inhibition, most hits filed as inhibitors; P06746; Pol beta primer extension/strand displacement, fluorescence kinetic; 1.3% of 340,000 active; note: potency is the fitted concentration of half-maximal effect; % is set by controls: 0 for no effect and ±100 for the full control effect
#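 Enzyme-only controls used 10 nM Pol beta; buffer lacking enzyme served as negative control. Compound preincubated 15 min, then 50 nM substrate added; 0 and 10 min reads at room temperature.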
# Pol kappa inh-1: qHTS for Inhibitors of Polymerase Kappa; DNA polymerase kappa (Homo sapiens), Q9UBT6; purified Pol kappa, fluorescent DNA synthesis assay, 10 min; Potency, µM (series often up to 107 µM), without a hit: top-dose activity, negative = inhibition, usual class: inhibitors; 0.53% of 400,000 active; note: potency is the fitted concentration of half-maximal effect; % is set by controls: 0 for no effect and ±100 for the full control effect
#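 50 nM final substrate added after 15 min RT preincubation of 10 nM Pol kappa with compound; fluorescence read at 0 and 10 min.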
# FEN1 inh: qHTS Assay for the Inhibitors of Human Flap endonuclease 1 (FEN1). 0.35% of 390,000 active. Potency, µM (top dose mostly 114 µM), inactives show at the highest dose activity change, negative = inhibition, hits mostly inhibitors. Recombinant FEN1 flap cleavage, fluorescence, 15 min; note: potency is the fitted concentration of half-maximal effect; % is set by controls: 0 for no effect and ±100 for the full control effect; nearly all actives have a fitted effect of over 65% in size
# Target sequence (P39748 whole entry, looked up): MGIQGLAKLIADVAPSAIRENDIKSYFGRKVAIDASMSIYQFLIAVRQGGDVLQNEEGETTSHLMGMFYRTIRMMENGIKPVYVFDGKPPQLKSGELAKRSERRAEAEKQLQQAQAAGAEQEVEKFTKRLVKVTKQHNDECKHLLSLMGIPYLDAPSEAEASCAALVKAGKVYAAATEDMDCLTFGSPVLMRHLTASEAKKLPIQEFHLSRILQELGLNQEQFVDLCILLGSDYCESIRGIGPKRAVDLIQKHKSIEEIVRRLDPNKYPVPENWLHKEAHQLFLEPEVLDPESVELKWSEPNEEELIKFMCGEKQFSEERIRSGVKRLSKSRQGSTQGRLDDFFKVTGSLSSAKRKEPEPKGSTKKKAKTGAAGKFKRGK
#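 Enzyme 10 nM, 15 min RT preincubation with compound; start with substrate 50 nM final; reads at 0 and 15 min; qHTS titration, four-parameter Hill fit.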
# Pol eta inh-1: qHTS for Inhibitors of Polymerase Eta | DNA polymerase eta (Homo sapiens), Q9Y253 | AID 588591, 2011 | recombinant Pol eta, fluorescent DNA replication assay | Potency, µM (series often up to 114 µM), without a hit: top-dose activity change, negative = inhibition, usual class: inhibitors | 1.2% of 390,000 active; note: potency is the fitted concentration of half-maximal effect; % is set by controls: 0 for no effect and ±100 for the full control effect
#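 Pol eta (10 nM) was preincubated with compounds for 15 min at room temperature, after which fluorescent replication substrate (50 nM final) was added to start the reaction. Fluorescence was read kinetically at 0 and 10 min.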
# GALK confirm: Confirmation Assay for Inhibitors of Human Galactokinase (GALK). shares compounds with Pol eta inh-1. 70% of 150 active. AID 2015, 2009. purified GALK, Kinase-Glo ATP depletion luminescence. Potency, µM (highest dose often 115 µM), for the others: top-dose activity, negative = inhibition, most hits filed as inhibitors
# GALK redox cs: Confirmatory Assay for Inhibitors of Human Galactokinase (GALK): Phenol-HRP redox assay counterscreen; Potency, µM (highest dose often 115 µM), inactives show top-dose activity change, negative = H2O2 signal, hits mostly inhibitors; AID 2035, 2009; shares compounds with Pol eta inh-1; Phenol red-HRP H2O2 redox cycling, absorbance 600 nm; 40% of 150 active
# HEK293 tox: Secondary Assay for Inhibitors of Human Galactokinase (GALK): HEK-293 Cell Viability Assay; shares compounds with Pol eta inh-1; Potency, µM (highest dose often 46.1 µM), inactives show top-dose activity change, negative = cytotoxicity, hits mostly inhibitors; 10% of 170 active; HEK-293 viability, ATP luminescence (CellTiter-Glo), 24/48 h; note: potency is the fitted concentration of half-maximal effect; % is set by controls: 0 for no effect and ±100 for the full control effect
# Pol kappa inh-2: qHTS for Inhibitors of Polymerase Kappa: Confirmatory Assay for Cherry-picked Compounds. purified Pol-kappa, fluorescent strand-displacement substrate. 76% of 920 active. Potency, µM, actives largely listed as inhibitors. shares compounds with Pol eta inh-1; note: potency is the fitted concentration of half-maximal effect
# Pol eta inh-2: qHTS for Inhibitors of Polymerase Eta: Confirmatory Assay for Cherry-picked Compounds. shares compounds with Pol eta inh-1. Pol eta primer extension, TAMRA/BHQ fluorescence, 10 min. Potency, µM, most hits filed as inhibitors. 64% of 2,600 active. AID 720502, 2013; note: potency is the fitted concentration of half-maximal effect
# * marks the source's active call; other numbers are inactive results; ? = inconclusive; · = no result shown; ! = a repeat was not active; [ ] = dose if it differs, or a comment. Compounds with a hit are over-represented: about 2.4% of the library has one in this group of screens. Calls come from the whole dose curve; as a rule, active = well fitted curve in the direction sought with a large enough effect; inconclusive = small, poorly fitted or top-dose-only effect, or another doubt; inactive = no such curve, though single readings can be large; an effect the other way counts as inactive or inconclusive.
SMILES,Pol iota inh,WRN inhibitor,POLB inh,Pol kappa inh-1,FEN1 inh,Pol eta inh-1,Pol eta inh-2,others
N#Cc1cccc(-c2cncnc2NCc2cccs2)c1,·,·,·,5%[60.1 µM],·,·,·,
Cc1oc2c(cc(NS(=O)(=O)c3ccc(C(C)C)cc3)c3ccccc32)c1C(=O)O,?,-6%[11.6 µM],50µM*!,?,?,45µM*,?,Pol kappa inh-2=?
Cc1cc2[nH]c(=O)c(=O)[nH]c2cc1S(=O)(=O)N1CCN(c2cccc(C(F)(F)F)c2)CC1,?,-10%,?,-24%,19%,3%,·,
CCn1c(SCC(=O)c2ccc(O)c(O)c2)nnc1-c1ccc(C)cc1,-51%,13µM*,-46%,28µM*,-5%,10µM*,60*,Pol kappa inh-2=?
CCOC(=O)C1CCN(c2nc(N)c3c(N)nc(SCC(=O)O)cc3c2C#N)CC1,25µM*,45µM*,28µM*,35µM*,45µM*,7.1µM*,·,GALK confirm=67µM*;GALK redox cs=19µM*;HEK293 tox=-14%
CCOc1ccc(NC(=O)Cn2c(=O)n(CCC(=O)NCCc3ccccc3)c(=O)c3ccccc32)cc1,50%,·,13%,4%,-4%,-11%,·,
C#Cc1ccc([C@H]2C=C(C(=O)O)O[C@@H](OCCCCO)C2)cc1,50µM*,-21%,·,?,8%,20µM*,·,Pol kappa inh-2=?
COCCN(Cc1cc2cc(C)cc(C)c2nc1Cl)C(=O)Nc1ccccc1,35%,-9%,?,-9%,-19%,-14%,·,
CCOC(=O)/C=C/C(=O)Nc1ccc(S(=O)(=O)Nc2nccs2)cc1,25µM*,-8%[11.6 µM],-2%,-39%,2%,45µM*,?,
O=C1N=C(N2CCOCC2)S/C1=C\c1ccc(OS(=O)(=O)c2ccccc2)cc1,14%,-11%,11%,2%[60.1 µM],-8%,-12%,·,
CCCCn1c(=O)c2c(O)cc(=O)oc2c2ccccc21,8%,-8%,?,-5%,-19%,?,·,
COc1cc2c(cc1OC)-c1cc(Nc3ccc(C(=O)O)cc3)nc(=O)n1CC2,?,?,?,-27%,-23%,35µM*,?,
CCc1ccc(NC(=O)CCNS(=O)(=O)c2ccc3c(c2)oc(=O)n3C)cc1,24%,·,-24%,-24%,-7%,-22%,·,
Cn1c(=O)c(Nc2ccc(O)cc2)c2c3c(cccc31)C(=O)c1ccccc1-2,16µM*,?,32µM*,?,?,14µM*,?,
CCC(C)n1c(=N)c(C(=O)NCc2ccco2)cc2c(=O)n3cc(C)ccc3nc21 (centres undefined),-5%,·,22%,4%,1%,?,·,
Cc1ccc(C)c2sc(NC(=O)c3ccc(S(=O)(=O)N4CCC(C)CC4)cc3)nc12,43%,·,-26%,-6%[60.1 µM],13%,-21%,·,
O=C(CCCn1c(=O)c2sccc2n(CC(=O)NCc2ccco2)c1=O)NCc1ccco1,?,-11%[11.6 µM],-1%,-10%,4%,79µM*,?,
COc1ccc(NC(=O)Cn2cc(S(=O)(=O)Cc3ccc(F)cc3)c3ccccc32)cc1OC,?,·,-25%,-20%,-3%,50µM*,·,Pol kappa inh-2=?
N#CCCn1c(=O)c(-c2ccccc2)nc2cnc(N3CCOCC3)nc21,·,·,·,4%[60.1 µM],·,·,·,
O=c1[nH][nH]c2cc(=O)n(-c3ccc(Cl)cc3)nc12,?,?,?,79µM*,-32%,?,?,Pol kappa inh-2=17*
CC(=C\C(=O)O)/C(=C/c1ccco1)C(=O)O,?,2%[11.6 µM],?,?,-16%,?,·,
Oc1ccc(-c2cn3ccccc3n2)cc1O,11%,-10%,0%,11%,10%,-12%,·,
Cc1cc(NC(=O)c2cc(S(=O)(=O)N3CCCCC3)ccc2C)no1,?,-25%,·,?,7%,22µM*,?,
COc1ccc(NC(=O)c2oc3ccccc3c2NC(=O)C2CCCCC2)c(OC)c1,33%,·,14%,-2%,-9%,-18%,·,
Cc1ccc(Cl)cc1N1CCN(C(=O)CN(c2ccccc2)S(=O)(=O)N(C)C)CC1,25µM*,-11%[11.6 µM],10µM*,?,-14%,50µM*,·,Pol kappa inh-2=?
COc1ccc(Cl)cc1NC(=O)Cn1c(=O)n(Cc2ccco2)c(=O)c2ccc(C(=O)NC3CCCC3)cc21,44%,·,12%,8%,22%,-17%,·,
N/C(=N\c1nc(CSc2nnnn2-c2ccccc2)cc(=O)[nH]1)Nc1ccccc1,·,·,-1%,·,·,·,·,
COc1ccccc1-c1ccc(/C=C2\C=CC(=O)O2)o1,20µM*,?,-100%,35µM*,?,25µM*,54*,

# Source: PubChem
